From PubChem BioAssay AID1159580 (chemical genetic matrix, 2015)
Among all 5,500 compounds or so, about 2,000 (36%) were called active. Roughly 18% stayed inconclusive and do not appear here. No stated cut-off is given here; in the data, active means normalized growth mostly below about 0.91 (no sharp cut-off); inconclusive means no clear call, values can overlap the other calls; inactive means mostly above about 0.92. This is one part of the list.

Test: chemical genetic growth profiling, strain panel (AID 1159580);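 further: tested at 20 µM; growth read once vehicle control cultures reached saturation at 30 °C; 1 = growth at the plate median or of vehicle wells; lower values mean less growth of the strain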
Details: growth OD

Measured: normalized growth

CNC(C)C(O)c1ccccc1 (centres undefined)
inactive: S. cerevisiae deletion strains, locus YJR043C, strain POL32, hits give low values 0.999 | S. cerevisiae deletion strains, locus YJR066W, strain TOR1, hits give low values 0.987 | S. cerevisiae deletion strains, locus YKL009W, strain mrt4, hits give low values 1.01 | S. cerevisiae deletion strains, locus YKL068W, hits give low values 1.01 | S. cerevisiae deletion strains, locus YKL085W, strain MDH1 (second series), hits give low values 1 | S. cerevisiae deletion strains, locus YKL085W, strain MDH1, hits give low values 1 | S. cerevisiae deletion strains, locus YKL160W, strain elf1, hits give low values 1.02 | S. cerevisiae deletion strains, locus YKL190W, strain CNB1, hits give low values 1.01 | S. cerevisiae deletion strains, locus YKR001C, strain vps1, hits give low values 1.03 | S. cerevisiae deletion strains, locus YKR026C, strain gcn3, hits give low values 1.01 | S. cerevisiae deletion strains, locus YKR091W, strain srl3, hits give low values 1.01 | S. cerevisiae deletion strains, locus YLL001W, strain dnm1, hits give low values 1.03 | S. cerevisiae deletion strains, locus YLL026W, hits give low values 1.01 | S. cerevisiae deletion strains, locus YLL041C, strain sdh2, hits give low values 1.01 | S. cerevisiae deletion strains, locus YLR027C, strain aat2, hits give low values 1.02 | S. cerevisiae deletion strains, locus YLR039C, strain RIC1, hits give low values 0.995 | S. cerevisiae deletion strains, locus YLR058C, strain SHM2, hits give low values 1 | S. cerevisiae deletion strains, locus YLR102C, strain apc9, hits give low values 1.02 | S. cerevisiae deletion strains, locus YLR113W, strain HOG1, hits give low values 0.963 | S. cerevisiae deletion strains, locus YLR221C, strain rsa3, hits give low values 1.01 | S. cerevisiae deletion strains, locus YLR258W, strain gsy2, hits give low values 1.01 | S. cerevisiae deletion strains, locus YLR262C, strain YPT6 (second series), hits give low values 1.01 | S. cerevisiae deletion strains, locus YLR262C, strain YPT6, hits give low values 1.03 | S. cerevisiae deletion strains, locus YLR268W, strain sec22, hits give low values 1.02 | S. cerevisiae deletion strains, locus YLR320W, strain mms22, hits give low values 1.02 | S. cerevisiae deletion strains, locus YLR330W, strain CHS5, hits give low values 1 | S. cerevisiae deletion strains, locus YLR342W, strain FKS1 (second series), hits give low values 1 | S. cerevisiae deletion strains, locus YLR342W, strain FKS1, hits give low values 1.02 | S. cerevisiae deletion strains, locus YLR357W, strain rsc2, hits give low values 1.05 | S. cerevisiae deletion strains, locus YLR370C, strain arc18, hits give low values 1.01 | S. cerevisiae deletion strains, locus YLR371W, strain rom2, hits give low values 1.02 | S. cerevisiae deletion strains, locus YLR384C, strain iki3, hits give low values 1.02 | S. cerevisiae deletion strains, locus YLR418C, strain cdc73, hits give low values 1.04 | S. cerevisiae deletion strains, locus YML016C, strain PPZ1, hits give low values 1.01 | S. cerevisiae deletion strains, locus YML032C, strain rad52, hits give low values 1.03 | S. cerevisiae deletion strains, locus YML120C, strain ndi1, hits give low values 1.02 | S. cerevisiae deletion strains, locus YML124C, strain tub3, hits give low values 1.03 | S. cerevisiae deletion strains, locus YMR058W, strain fet3, hits give low values 1.02 | S. cerevisiae deletion strains, locus YMR078C, strain ctf18, hits give low values 1.03 | S. cerevisiae deletion strains, locus YMR125W, strain sto1, hits give low values 0.996 | S. cerevisiae deletion strains, locus YMR129W, hits give low values 1 | S. cerevisiae deletion strains, locus YMR205C, strain PFK2, hits give low values 1.01 | S. cerevisiae deletion strains, locus YMR223W, strain ubp8, hits give low values 1.02 | S. cerevisiae deletion strains, locus YMR231W, strain pep5, hits give low values 1.01 | S. cerevisiae deletion strains, locus YMR307W, strain GAS1, hits give low values 1.02 | S. cerevisiae deletion strains, locus YNL067W, strain RPL9B, hits give low values 1 | S. cerevisiae deletion strains, locus YNL071W, strain lat1, hits give low values 1.02 | S. cerevisiae deletion strains, locus YNL128W, strain TEP1, hits give low values 1.02 | S. cerevisiae deletion strains, locus YNL183C, strain NPR1, hits give low values 0.971 | S. cerevisiae deletion strains, locus YNL209W, strain ssb2, hits give low values 1.01 | S. cerevisiae deletion strains, locus YNL233W, strain BNI4, hits give low values 1 | S. cerevisiae deletion strains, locus YNL248C, strain rpa49, hits give low values 1.01 | S. cerevisiae deletion strains, locus YNL250W, strain rad50, hits give low values 1.02 | S. cerevisiae deletion strains, locus YNL271C, strain bni1, hits give low values 1.02 | S. cerevisiae deletion strains, locus YNL298W, strain CLA4, hits give low values 1.03 | S. cerevisiae deletion strains, locus YNL307C, strain MCK1, hits give low values 1.04 | S. cerevisiae deletion strains, locus YNL322C, strain KRE1 (second series), hits give low values 1.01 | S. cerevisiae deletion strains, locus YNR049C, strain mso1, hits give low values 1.01 | S. cerevisiae deletion strains, locus YNR052C, strain pop2, hits give low values 1.02 | S. cerevisiae deletion strains, locus YOL006C, strain TOP1, hits give low values 0.993 | S. cerevisiae deletion strains, locus YOL012C, strain htz1 1.14 | S. cerevisiae deletion strains, locus YOL147C, strain pex11, hits give low values 1.03 | S. cerevisiae deletion strains, locus YOR001W, strain rrp6, hits give low values 1.02 | S. cerevisiae deletion strains, locus YOR061W, strain CKA2, hits give low values 1.01 | S. cerevisiae deletion strains, locus YOR069W, strain VPS5, hits give low values 1 | S. cerevisiae deletion strains, locus YOR070C, strain gyp1, hits give low values 1.01 | S. cerevisiae deletion strains, locus YOR080W, strain dia2, hits give low values 1.01 | S. cerevisiae deletion strains, locus YOR083W, strain WHI5, hits give low values 1.02 | S. cerevisiae deletion strains, locus YOR106W, strain vam3, hits give low values 1.03 | S. cerevisiae deletion strains, locus YOR136W, strain idh2, hits give low values 1.02 | S. cerevisiae deletion strains, locus YOR144C, strain elg1, hits give low values 1.01 | S. cerevisiae deletion strains, locus YOR184W, strain ser1, hits give low values 1.03 | S. cerevisiae deletion strains, locus YOR231W, strain MKK1, hits give low values 0.995 | S. cerevisiae deletion strains, locus YOR265W, strain rbl2, hits give low values 1.01 | S. cerevisiae deletion strains, locus YOR270C, strain vph1, hits give low values 1.04 | S. cerevisiae deletion strains, locus YOR290C, strain snf2, hits give low values 1 | S. cerevisiae deletion strains, locus YOR316C, strain cot1, hits give low values 1.02 | S. cerevisiae deletion strains, locus YPL051W, strain arl3, hits give low values 1.02 | S. cerevisiae deletion strains, locus YPL055C, strain LGE1, hits give low values 1.01 | S. cerevisiae deletion strains, locus YPL078C, strain atp4, hits give low values 1.03 | S. cerevisiae deletion strains, locus YPL106C, strain sse1, hits give low values 1.01 | S. cerevisiae deletion strains, locus YPL240C, strain hsp82, hits give low values 1.01 | S. cerevisiae deletion strains, locus YPL256C, strain CLN2, hits give low values 1.03 | S. cerevisiae deletion strains, locus YPR119W, strain clb2, hits give low values 1.02 | S. cerevisiae deletion strains, locus YPR141C, strain kar3, hits give low values 1.02 | S. cerevisiae deletion strains, locus YPR163C, strain tif3, hits give low values 1.04 | S. cerevisiae deletion strains, locus YPR167C, strain met16, hits give low values 1.02 | S. cerevisiae deletion strains, strain wtn01, hits give low values 1.02 | S. cerevisiae strains, strain wild type, hits give low values 0.999
